Our source for the inhibition values is PubChem BioAssay AID2315 (National Center for Advancing Translational Sciences (NCATS), 2010).

The campaign covered roughly 290,000 compounds. About 27,000 (9.3%) were called active. The full list was thinned out, with actives kept by preference. A number with no mark means an inactive call. Cut-off read from the data, not from the text of the source: active = inhibition mostly above about 28% (no sharp cut-off); inactive = mostly below about 43%.

The assay in a line: A qHTS for Small Molecule Inhibitors of Shiga Toxin. Note: 0% is about no effect. The note with it: Vero cells, Shiga toxin protein synthesis inhibition reporter; at 38.7 µM, active compounds read high. Background: Quantitative high-throughput screening tests each substance at several concentrations.
Broadly, the inhibition is the relative decrease from the control value, in per cent. As for `O=C(CSCc1cccs1)N1CCCC1`, the inhibition was 55.4% (active).

For the compound `CC(=O)N1c2ccc(S(=O)(=O)N3CCCC(C(=O)Nc4ccc(C)cc4C)C3)cc2CC1C` (configuration not stated), the inhibition is -2.6%.

Turning to `CCn1c(C)c(C)c2cc(C(=O)N3CCN(c4cccc(C)c4C)CC3)ccc21`, the inhibition is -9.52%.

Take `CCOC(=O)N1CCN(Cc2nc3cc(NC(=O)CC)ccc3n2CC)CC1`: the inhibition is -2.96%.

As for `Cc1nn(CC(=O)N/N=C/c2ccc(F)cc2)c(C)c1[N+](=O)[O-]`, the inhibition was -12.8%.

For `OCCn1c(-c2ccccc2)csc1=Nc1ccccc1`, the inhibition was 29.8% (active).

`Cc1ccc(OCC(=O)Nc2ccc(NC(=O)c3cccs3)cc2)c(C)c1`: the inhibition is 25.9%.

`Cc1nonc1C(=O)N/N=C/c1ccc(O)cc1`: the inhibition is 72.1% (active).

`CC1CN(C(=O)CCC(=O)NCc2cccnc2)c2ccccc2O1` (configuration not stated): the inhibition is -5.3%.

Turning to `COc1ccc(CC(=O)NC(C)CCc2ccccc2)cc1` (configuration not stated), the inhibition is -4.86%.

Consider `Cc1cc(C)cc(NC(=O)C2CCCN(S(=O)(=O)c3ccc4[nH]c(=O)ccc4c3)C2)c1` (configuration not stated), for which the inhibition is 14.1%.

Take `COc1ccc(-c2nc3n(c2Br)CCC3)cc1`: the inhibition was 87.2% (active).

As to `CCCOc1ccc(Cc2c(O)nc(N)[nH]c2=O)cc1C`, the inhibition was 1.67%.

With `O=C(CN1C(=O)c2cccc3cccc1c23)Nc1ccccc1`, the inhibition was -7.35%.

With `O=C(CCC(=O)OCc1ccc(Cl)cc1)Nc1ccccc1`, the inhibition is -15.7%.

For `CCc1ccc(N2CC(C(=O)N3CCCCCC3)CC2=O)cc1` (configuration not stated), the inhibition was 16%.

For the compound `COc1cccc2c(N/N=C/c3ccco3)cc(C)nc12`, the inhibition was 63.5%.

Take `O=C(c1ccco1)N1CCN(C(=O)c2ccc(COc3ccc(F)cc3)o2)CC1`: the inhibition is 2.42%.

With `CC(=O)Cc1nsc(NC(=O)c2ccc(COc3ccc(C)cc3)o2)n1`, the inhibition is -9.97%.

On to `O=C(Cn1c(COc2ccccc2)nc2ccccc21)Nc1cc(Cl)c(Cl)cc1Cl`, for which the inhibition was 3.93%.

As to `CCOC(=O)C1=C(CCc2ccccc2)NC(=O)NC1c1ccc2ccccc2c1` (configuration not stated), the inhibition is 2.87%.

For the compound `CCC(Oc1ccccc1C)C(=O)Nc1ccc(S(=O)(=O)Nc2cc(C)on2)cc1` (configuration not stated), the inhibition is -4.41%.

As for `CCCCNC(=S)NNC(=O)c1cc(C)on1`, the inhibition is 6.4%.

In the case of `COc1cccc(/C(C)=N/Nc2ncc(Cl)cc2Cl)c1`, the inhibition is 38.2% (active).

As for `C=C(C)C(=O)O[C@H]1C/C(C)=C\C(=O)/C=C(\C)[C@H](O)[C@@H]2OC(=O)C(=C)[C@@H]21`, the inhibition is 60% (active).

As to `O=S(=O)(c1ccc(Cl)cc1)c1nc(-c2ccco2)oc1N1CCCCC1`, the inhibition was -0.989%.

For the compound `O=C1CSC(=S)N1/N=C/c1ccc(O)c([N+](=O)[O-])c1`, the inhibition was 34.5%.

Take `C/C(=N\Nc1nc2ccccc2[nH]1)c1cccs1`: the inhibition was 97.5% (active).

On to `CCC(C)c1ccccc1NC(=O)CN(C)CC(=O)Nc1ccccc1SC` (configuration not stated), for which the inhibition was -5.67%.

In the case of `CCc1ccc(NC(=O)Cn2nnc(C(=O)NCc3ccc4c(c3)OCO4)c2N)cc1`, the inhibition was 0.685%.

As to `COC(=O)C(=Nc1ccccc1)/C(C(=O)C(=O)N(C)c1ccccc1)=C(\O)c1ccc(Cl)cc1`, the inhibition was 127% (active).

Consider `CCNc1nc(NCC)nc(N/N=C/c2ccc(O)c(OC)c2)n1`, for which the inhibition is -4.76%.

Regarding `O=C(NCc1cccnc1)C12CC3CC(CC(C3)C1)C2`, the inhibition is 11.5%.

For the compound `O=C(O)C1CCCCC1C(=O)N1CCN(S(=O)(=O)c2ccc(F)cc2)CC1` (configuration not stated), the inhibition is -21.1%.

Turning to `O=C(Nc1ccccc1C(=O)Nc1ccncc1)c1ccc([N+](=O)[O-])cc1`, the inhibition is -5.25%.

On to `Cc1ccc(NC(=O)CSc2nn3c(=O)c(C)nnc3s2)cc1Cl`, for which the inhibition was 7.47%.

Take `Cc1ccc(CSc2nnc(-c3cnccn3)n2C)cc1`: the inhibition is 36.7%.

As for `CCc1ccc(NC(=O)c2ccc(Cn3cc([N+](=O)[O-])cn3)cc2)cc1`, the inhibition was 51.8%.

As for `NC(=O)c1nsc(C(=O)N(CCCN2CCOCC2)C(C(=O)NC2CCCCC2)c2ccc(Cl)cc2)c1N` (configuration not stated), the inhibition was -2.14%.

Turning to `Nc1ccc(-c2nnc(-c3ccc(-c4ccccc4)cc3)o2)cc1`, the inhibition is 63.4% (active).

For `CCN(CC)C(=O)C(=O)Nc1cccc(Br)c1`, the inhibition is 106% (active).

In the case of `Cc1cc(=O)n2nc(N3CCCC(C(=O)NCc4cccc(Cl)c4)C3)sc2n1` (configuration not stated), the inhibition is 10.1%.

`COC(=O)c1ccc(Sc2ccc(F)cc2)c(N)c1`: the inhibition is 64.7% (active).

As for `Nc1ccccc1Sc1ccc(C(F)(F)F)cc1[N+](=O)[O-]`, the inhibition was -8.21%.

For `CC(NC(=O)Cn1cc(C(F)(F)F)cc(Cl)c1=O)c1ccccc1` (configuration not stated), the inhibition is -1.42%.

Regarding `CC(=O)c1ccc(S(=O)(=O)N2CCC(Oc3ccc(-n4cnnn4)cc3)CC2)cc1`, the inhibition is -8.24%.

With `CC(=O)N1CCSc2ccc(S(=O)(=O)N3CCC(C)CC3)cc21`, the inhibition is -12.1%.

For the compound `Cc1c(CN2CCCC(C(=O)c3cccc(Cl)c3)C2)c(=O)n(-c2ccccc2)n1C` (configuration not stated), the inhibition is -7.01%.

With `Cc1ccc2nc(S(=O)(=O)O)[nH]c2c1`, the inhibition was -4.97%.

With `C=CCN(c1ccc(C(=O)Nc2cc(C)cc(C)c2)cc1)S(C)(=O)=O`, the inhibition is 1.49%.

Regarding `O=CN1CCN(C2CC(=O)N(c3ccc4c(c3)OCO4)C2=O)CC1` (configuration not stated), the inhibition is 19.5%.

Regarding `Cc1ccc(-c2c3c(=O)n(C)c(=O)n(C)c3cn2-c2ccccc2O)cc1`, the inhibition was 38.5%.

For the compound `Cc1ccccc1C(=O)N1CCC(C(=O)Oc2ccc(C#N)cc2)CC1`, the inhibition was -13.3%.

As for `O=C(CN1CCN(S(=O)(=O)c2cc(Cl)ccc2Cl)CC1)c1ccc(O)c(O)c1`, the inhibition was -3.28%.

With `COc1ccccc1Nc1cc(C(=O)NCCCN(C)C2CCCCC2)c2ccccc2n1`, the inhibition is -10.8%.

As to `CCC(=O)Nc1ccc(-c2ccc(N3CCCCC3)nn2)cc1`, the inhibition was 63.9% (active).

For `O=CN1CCN(C(=O)c2ccc3c(c2)OCO3)CC1`, the inhibition is 2.8%.

Consider `CCC1=C(OC(=O)N(CC)CC)N2C(=O)OC(=NCCc3c[nH]c4ccccc34)[C@]2(C)[C@H]2C1=CC[C@H]1C(=O)N(CC)C(=O)[C@H]12`, for which the inhibition is 2.44%.

`CC(=O)Nc1ccc(-c2nc3ccccc3o2)cc1`: the inhibition was 54.7% (active).

For the compound `Cc1ccc(SCC(CC(C)C)N2CCN(CCc3ccccc3)CCC2=O)cc1` (configuration not stated), the inhibition is 64.5% (active).

`Cc1ccc(S(=O)(=O)N2CCN(C)CC2)cc1C(=O)NC1CCCCC1`: the inhibition was -5.78%.

Turning to `O=S(=O)(NCc1ccco1)c1cnc(Cl)c(Cl)c1`, the inhibition is -12.1%.
